Screens: PubChem BioAssay, National Center for Advancing Translational Sciences (NCATS)
Shown are actives, neighbours in structure and some others; about 3% of the full set was active somewhere.
S16 F2sN tox: cytotoxicity in S16 Pmp22-F2sN Schwann cells. S16 Pmp22-F2sN Schwann cells viability, CellTiter-Glo, 24 h. Potency, µM (series often up to 57.5 µM), for the others: top-dose activity change, negative = cytotoxicity, usual class: cytotoxic. 43,000 compounds, 0.48% hits; also: nearly all actives have a fitted effect of over 65% in size
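S16 Schwann cells carrying the Pmp22-F2sN reporter, seeded in 1536-well format, were exposed to library compounds for 24 h at 37C. Viability was read as CellTiter-Glo luminescence after 15 min at room temperature.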
mTORC1 inh: mTORC1 pathway inhibition measured by phospho-rpS6; Tsc2-/- p53-/- MEF, phospho-rpS6 immunofluorescence/PI, 24 h; Potency, µM (series often up to 38.3 µM), for the others: at the highest dose activity change, negative = inhibition, most hits filed as inhibitors; 44,000 compounds, 0.78% hits;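 also: plate controls were DMSO for no effect and rapamycin for full effect; nearly all actives have a fitted effect of over 50% in size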
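Cell-based qHTS: Tsc2-/- p53-/- MEF, 24 h cpd, 37 °C; fix/perm, anti-phospho-S6 Alexa-488 + PI; Acumen 488 nm scan; pS6/PI ratio, % positive cells; rapamycin 7.5 nM = inhibition ref; PI count = viability.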
PMP22 txn: modulates PMP22 transcription in S16 Schwann cells. S16 Pmp22-F2sN Schwann cells (luciferase reporters placed in the Pmp22 gene), FLuc/NLuc coincidence luminescence, 24 h. Potency, µM (doses to about 57.5 µM), inactives show top-dose activity change, negative = inhibition, hits mostly inhibitors. 43,000 compounds, 2% hits. AID 1508649; active = clear falling dose curves in both reporters; inconclusive = both reporters move, but less clearly or upward; inactive = either reporter flat; the % is the NLuc reporter signal
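qHTS, 1536-well. Cells seeded, compounds added by pin tool, 24 h 37C. Nano-Glo reagent 1 (lysis/FLuc), 10 min RT, read; Stop&Glo, 10 min RT, read NLuc.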
SKOV3 invasion: inhibitors of ovarian cancer cell adhesion and invasion in omental model; SKOV3ip1-GFP adhesion/invasion on 3D omental model, fluorescence; Potency, µM (doses to about 45.8 µM), for inactives: at the highest dose activity change, negative = inhibition, hits mostly inhibitors; 46,000 compounds, 0.1% hits; AID 1963576;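 also: plate controls were DMSO wells for no effect and tomatine positive control wells for full effect; nearly all actives have a fitted effect of over 65% in size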
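A 3D layer of primary human omental fibroblasts, mesothelial cells, fibronectin and collagen I, grown 48 hr, received SKOV3ip1-GFP cells in serum-free medium plus compounds at 0.36-46 umol/L. After 2 hr RT and 16 hr 37 C, fixed adherent GFP cells were counted; normalized to DMSO and tomatine.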
p53null 32C kill: kills p53 null cells at the permissive temperature; H1299-neo p53 null cells, ATP luminescence, 24 h, 32C; Potency, µM (doses to about 46.1 µM), for inactives: top-dose activity change, negative = cytotoxicity, hits mostly cytotoxic; 55,000 compounds, 0.62% hits;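 also: 0% = DMSO only and -100% = full killing by 100 µM tamoxifen; nearly all actives have a fitted effect of over 55% in size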
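H1299-neo (p53 null) cells, 600/well, treated 24 h at 32C with compound up to 46 uM; ATPlite luminescence viability, normalized to DMSO and 100 uM tamoxifen; AC50 by Hill fit.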
p53null 39C tox: selectivity test: cytotoxicity in p53 null cells, nonpermissive temperature; H1299 p53-null (neo) cells, 39C, ATPlite viability, 24 h; Potency, µM (doses to about 46.1 µM), for the others: at the top dose activity, negative = cell killing, usual class: cytotoxic; 55,000 compounds, 0.97% hits;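 also: 0% = DMSO only and -100% = full killing by 100 µM tamoxifen; nearly all actives have a fitted effect of over 50% in size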
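Concentration-response (up to 46 uM) was run for 24 h at the nonpermissive 39C on H1299-p53A138V or H1299-neo cells. ATP content was measured with ATPlite luminescence. AC50 values were Hill-modeled after normalizing between DMSO and 100 uM tamoxifen killing.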
Starred values were filed as active, the others as inactive; i = inactive; ? = inconclusive; nt = no result shown. Unless noted, calls follow the shape of the dose curve; as a rule, active = well fitted curve in the direction sought with a large enough effect; inconclusive = small, poorly fitted or top-dose-only effect, or another doubt; inactive = no such curve, though single readings can be large; an effect the other way counts as inactive or inconclusive. Unless noted, % is scaled to controls: 0 for no effect and ±100 for the full control effect; potency is read from the fitted curve at half-maximal effect.

SMILES	S16 F2sN tox	mTORC1 inh	PMP22 txn	SKOV3 invasion	p53null 32C kill	p53null 39C tox
CC(C)(C)OC(=O)N1CCC(c2c(C(=O)NCCN3CCC(Cc4ccccc4)CC3)cnn2-c2ccc(F)cc2)CC1	?	?	?	?	?	25µM*
O=C(NCc1ccccn1)c1cc(-c2ccc(-c3ccccc3)cc2)nc2ccccc12	nt	nt	nt	nt	nt	7.9µM*
O=C(NCCCNc1nc(Nc2cccc(NC(=O)N3CCCC3)c2)ncc1I)c1cccs1	nt	nt	nt	-1%	nt	nt
Oc1ccc(C2CCN(c3ccnc4ccccc34)CC2)cc1O	nt	nt	nt	19%	nt	nt
COC(=O)c1ccc(COc2ccccc2/C=C(\C#N)C(=O)NC(C)C)cc1	nt	nt	nt	nt	12%	19%
Cc1nc(-c2cccc(NC(=O)c3cccs3)c2)cs1	nt	nt	nt	nt	2%	-9%
C[C@]12CC[C@@H]3c4ccc(O)cc4C[C@@H](CCCCCCCCCS(=O)CCCC(F)(F)C(F)(F)F)[C@H]3[C@H]1CC[C@H]2O (stereo partly specified)	nt	nt	nt	-18%	nt	nt
CC(=CC(=O)Nc1ccccc1C(=O)O)c1ccc2ccccc2c1	nt	nt	nt	-14%	nt	nt
COc1ccc(OC)c(C2CC(=O)c3c([nH]c(C(=O)OCC4CCCCC4)c3C)C2)c1 (stereo unspecified)	?	?	-14%	-20%	14%	-5%
Cc1nnc(NC(=O)c2nc(S(=O)(=O)Cc3ccccc3)ncc2Cl)s1	5µM*	?	13µM*	?	?	?
COc1ccc(-c2oc3c(CC=C(C)C)c(O)cc(O)c3c(=O)c2O)cc1	nt	nt	nt	6%	nt	nt
CCCS(=O)(=O)c1ncc(Cl)c(C(=O)N(Cc2ccccc2)Cc2ccco2)n1	2.2µM*	16µM*	6.4µM*	2.2µM*	22µM*	?
Cc1nc2c(C(=O)NCCc3ccccc3)c[nH]n2c(=O)c1Cc1ccccc1F	-16%	0%	-31%	i	16µM*	?
COc1ccccc1Nc1c2c(nc3ccc(NC(=O)c4ccc(N(C)C)cc4)cc13)CCCC2	?	5.2µM*	?	?	5%	5%
CC[C@@]1(O)C[C@H](O[C@H]2C[C@H](N(C)C)[C@H](O[C@H]3C[C@H](O)[C@H](O[C@H]4CCC(=O)[C@H](C)O4)[C@H](C)O3)[C@H](C)O2)c2c(cc3c(c2O)C(=O)c2c(O)cccc2C3=O)[C@@H]1C(=O)OC	nt	nt	nt	6%	nt	nt
Cc1ccccc1OC(=O)c1cc(-c2ccc3c(c2)OCCO3)on1	-1%	2%	3%	5%	?	?
CC(C)Oc1ccc(C(=O)N[C@H](CNC(=O)CN(C)C)Cc2ccc(-c3cn4cccc([C@H](C)O)c4n3)cc2)cc1Cl	nt	nt	nt	-13%	nt	nt
N#Cc1c(C(F)(F)F)cc(-c2cccs2)nc1SCC(=O)Nc1cccc(Cl)c1	1%	-15%	-13%	-14%	-7%	-15%
O=C(Nc1ccccc1C(F)(F)F)c1noc2c1CCCCC2	nt	4%	nt	i	10µM*	5µM*
CCCN(C(=O)c1cc2c(s1)-c1ccccc1SC2)c1ccccc1F	-5%	2%	?	-26%	9%	20µM*
Cc1ccc2c(CN3CCN(c4ccc(Cl)cc4)CC3)cc(=O)oc2c1	-6%	1%	?	0%	-2%	-11%
CCC[C@H](NC(=O)C(C#N)=Cc1cccc(Br)n1)c1ccccc1	nt	nt	nt	12µM*	nt	nt
Cc1oc(-c2cccc(Cl)c2)nc1CN1CCC(C(=O)NCCc2ccc(Cl)cc2)CC1	22%	0%	-22%	2%	-4%	-13%
CCN(CC)C(=O)C1CCN(S(=O)(=O)c2ccc3c(c2)CCCN3C(C)=O)CC1	?	-1%	0%	-11%	-1%	10µM*
O=C(CSc1nnc2[nH]c(=O)cc(-c3ccccc3)n12)Nc1cc(C(F)(F)F)ccc1Cl	-6%	-7%	?	-2%	1.3µM*	0.79µM*
SMILES	S16 F2sN tox	mTORC1 inh	PMP22 txn	SKOV3 invasion	p53null 32C kill	p53null 39C tox
CCCCOc1ccc(Cn2c(=O)oc3ccc(C)cc32)cc1	0%	-1%	-11%	-8%	-1%	-16%
O=C(NCCc1ccccc1)C(=O)NCC(c1cccnc1)N1CCN(c2ccc(F)cc2)CC1 (stereo unspecified)	?	?	?	-2%	-4%	11µM*
CC(/C=N/Nc1nc2ccccc2[nH]1)=C\c1ccccc1	nt	nt	nt	nt	7.9µM*	?
Brc1ccc(Nc2c3c(nc4nncn24)CCC3)cc1	-25%	5.8µM*	?	1%	-7%	-12%
CCCCc1nc2cc(C=CC(=O)NO)ccc2n1CCN(CC)CC	nt	nt	nt	-10%	nt	nt
CC(C)c1cnn2c(NCc3ccccc3)cc(NCCCCCCN)nc12	nt	nt	nt	-29%	nt	nt
CCCN(CCC)CCCNC(=O)C1CCN(c2nc3ccc(CC)cc3s2)CC1	28µM*	16µM*	?	?	?	?
COc1ccc(NC(=O)CSc2nc(-c3cccs3)cc(C(F)(F)F)n2)cc1OC	?	-14%	4.2µM*	2%	-28%	17%
Cc1cccc(N2CCN(c3ncnc4onc(C)c34)CC2C)c1 (stereo unspecified)	?	-2%	11µM*	-4%	?	?
CCC(CO)Nc1ncnc2c1cnn2-c1ccc(C)cc1 (stereo unspecified)	-12%	10%	?	0%	16µM*	20%
COc1cc(C2CC(=O)c3c([nH]c(C(=O)OC4CCCCC4)c3C)C2)cc(OC)c1OC (stereo unspecified)	?	?	18µM*	?	-18%	2%
CSc1ccc(CCNC(=O)C(C)n2nc(C)c3sc4ccccc4c3c2=O)cc1 (stereo unspecified)	4%	0.52µM*	3%	5%	?	13µM*
CCCCN(C)CC(O)Cn1cc(/C=C/C(=O)c2ccc(OC)c(OC)c2)c2ccccc21 (stereo unspecified)	-24%	?	?	-22%	?	13µM*
Cc1cc(OCCCc2c(C(=O)O)n(Cc3cccnc3)c3c(-c4c(COc5ccc(N6CCN([S+](C)(=O)[O-])CC6)cc5)nn(C)c4C)cccc23)cc(C)c1Cl	nt	nt	nt	-3%	nt	nt
COc1ccccc1N1CCN(C(=O)c2ccc(Nc3nc4ccccc4n4nnnc34)cc2)CC1	3.5µM*	-1%	?	-26%	4%	-15%
CCN(CC)S(=O)(=O)c1ccc2c(c1)c(=O)c(C(=O)NCc1ccccc1Cl)cn2C	-28%	-8%	?	i	?	5µM*
CN[C@@H]1C[C@H]2O[C@@](C)([C@H]1OC)n1c3ccccc3c3c4c(c5c6ccccc6n2c5c31)C(=O)N[C@H]4O	nt	nt	nt	-19%	nt	nt
